Screening results: PubChem, National Center for Advancing Translational Sciences (NCATS)
gsp ag = agonists of gsp mutant (McCune-Albright syndrome); 340,000 tested, 0.13% active; AID 624287; Potency, µM (doses to about 76.9 µM), for inactives: top-dose activation (cAMP increase), most hits filed as activators; gsp mutant cells, cAMP HTRF, 30 min; active = well fitted activation curve with a large enough effect; inconclusive = small, poorly fitted or top-dose-only effect, or another doubt; inactive = no such curve, though single readings can be large or run the other way; cell line not stated here;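 also: phosphodiesterase inhibitor Ro 20-1724 added with compounds to block cAMP breakdown; potency is read from the fitted curve at half-maximal effect; nearly all actives have a fitted effect of over 60% in size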
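Cells stably selected in G418 were plated at 2000/well, grown 16-24 hr, then given compounds in DMSO with the PDE inhibitor […] (300 uM solution added) for 30 min at 37C; cAMP was read by HTRF.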
RXFP1 ag = RXFP1 (human) receptor agonism; Q9HBX9; 370,000 tested, 0.3% active; AID 2676; HEK293T-RXFP1 cAMP TR-FRET, 30 min; response scale: percent of porcine relaxin response, buffer zero; Potency, µM (top dose mostly 57.5 µM), without a hit: at the highest dose activation, most hits filed as activators; active = well fitted activation curve with a large enough effect; inconclusive = small, poorly fitted or top-dose-only effect; also: potency is read from the fitted curve at half-maximal effect; % is scaled to controls: 0 for no effect and ±100 for the full control effect; nearly all actives have a fitted effect of over 60% in size
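HEK293 cells stably expressing RXFP1, treated 30 min at 37C with compounds plus PDE4 inhibitor Ro 20174; cAMP measured by HTRF TR-FRET. Normalized to buffer and 29 nM porcine relaxin; EC50 by Hill fit.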
RXFP1 antag = RXFP1 (human) relaxin receptor antagonism; Q9HBX9; HEK293-RXFP1, relaxin-stimulated cAMP HTRF, 30 min; hits give low values; activity change, negative = inhibition, % at 57.5 µM; 350,000 tested, 0.59% active; AID 1259400;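 active = activity change of -60% or lower, but not beyond a set lower limit; inconclusive = change between -60% and -40%, or beyond the set limit; inactive = change above -40%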; also: % is scaled to controls: 0 for no effect and ±100 for the full control effect
gsp antag = antagonists of gsp mutant (McCune-Albright syndrome); gsp-mutant cells, cAMP HTRF, 30 min; Potency, µM (doses to about 76.9 µM), for inactives: at the top dose activity change, negative = inhibition, usual class: inhibitors; 340,000 tested, 0.4% active; AID 624288; calls by dose curve; cell line not stated here;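 also: intracellular cAMP measured with PDE inhibitor Ro 20-1724 present during compound exposure; potency is read from the fitted curve at half-maximal effect; % is scaled to controls: 0 for no effect and ±100 for the full control effect; nearly all actives have a fitted effect of over 65% in size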
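Cells in G418 medium, seeded 16-24 h, 37C; buffer exchange to DPBS + 1 mM CaCl2, 0.5 mM MgCl2, 0.05% BSA; cpds in DMSO + […] (300 uM stock), 30 min 37C; HTRF cAMP detection.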
TSHR antagonist = human thyrotropin receptor antagonism | TSHR-expressing cells, TSH-stimulated cAMP HTRF, 2 h; hits give low values | activity change, negative = inhibition, % at 11.5 µM | 330,000 tested, 0.2% active;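 active = activity change below a set negative limit, meaning inhibition stronger than a set level, cut at about -70% in these data; inconclusive = activity change between two set negative limits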; also: % is scaled to controls: 0 for no effect and ±100 for the full control effect
Target sequence (P16473 whole entry, looked up): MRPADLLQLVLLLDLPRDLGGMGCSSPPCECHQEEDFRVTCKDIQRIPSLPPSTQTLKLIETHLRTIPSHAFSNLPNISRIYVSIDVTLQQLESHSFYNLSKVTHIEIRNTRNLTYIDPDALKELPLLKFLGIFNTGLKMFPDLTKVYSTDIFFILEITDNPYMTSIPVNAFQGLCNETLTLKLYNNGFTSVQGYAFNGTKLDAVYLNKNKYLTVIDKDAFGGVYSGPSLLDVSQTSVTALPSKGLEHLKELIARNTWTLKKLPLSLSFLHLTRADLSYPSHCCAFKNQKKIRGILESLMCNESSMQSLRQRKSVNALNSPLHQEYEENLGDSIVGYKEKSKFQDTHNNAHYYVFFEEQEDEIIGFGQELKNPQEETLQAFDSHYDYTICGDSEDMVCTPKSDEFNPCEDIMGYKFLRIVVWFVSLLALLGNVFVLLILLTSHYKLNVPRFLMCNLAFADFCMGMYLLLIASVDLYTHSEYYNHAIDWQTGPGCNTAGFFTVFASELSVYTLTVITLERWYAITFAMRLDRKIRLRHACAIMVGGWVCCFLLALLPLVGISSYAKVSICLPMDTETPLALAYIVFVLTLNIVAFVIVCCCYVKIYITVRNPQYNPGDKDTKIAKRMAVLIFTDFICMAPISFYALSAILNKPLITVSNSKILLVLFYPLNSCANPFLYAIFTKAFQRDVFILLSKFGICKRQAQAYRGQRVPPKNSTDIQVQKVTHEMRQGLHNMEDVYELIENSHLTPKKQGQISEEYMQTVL
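Antagonism was scored as loss of TSH-driven cAMP in TSHR cells, stimulated with 4nM TSH (EC80) for 2 hours at 37 deg C and detected by homogeneous HTRF competition immunoassay.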
* hit, by the source's call; ? = inconclusive; / = not tested or not shown; ! = a repeat was not active; [ ] = remark or other dose. Shown are actives, neighbours in structure and some others; about 1% of the full set was active somewhere.

SMILES	gsp ag	RXFP1 ag	RXFP1 antag	gsp antag	TSHR antagonist
CC1=C(C(=O)Nc2ccc(C(=O)N3CCN(c4cccc(Cl)c4)CC3)cc2)SCCO1	30%	1%	4	?	-1
CN(C)Cc1c(C(=O)N/N=C/c2cccc(OCc3ccccc3)c2)nnn1-c1nonc1N	-43%	1%	-15	50µM*	?
Cc1ccc(C(OCC(O)CNC(C)c2ccccc2)c2ccccc2)cc1 (stereo not given)	9%[15.4 µM]	2%	-70*	1%	-1
CC(C)N(Cc1ccccc1)C(=O)COC(=O)c1cnc(Cl)c(Cl)c1	9%	/	-72*	-27%	?
COC(=O)COc1ccc(S(=O)(=O)NCc2ccncc2)cc1	-19%	2%	/	11µM*	-23
COc1ccc2c(C(=S)N(C)CC(=O)O)cccc2c1C(F)(F)F	/	/	-3	/	/
COc1ccccc1NC(=O)c1ccc(-c2nn(C)c(=O)c3ccccc23)cc1	1%[15.4 µM]	0%	-34	40µM*	-22
CCOc1ccc2nc(NC(=O)c3cc(=O)c4cc(C)cc(C)c4o3)sc2c1	/	0%	-3	/	/
O=C(Nc1nc(-c2cccs2)cs1)c1ccc([N+](=O)[O-])o1	9%	-2%	3	35µM*	-17
Cc1ccc(NCc2nc3ccccc3n2CCOc2ccccc2)cc1	-2%	5%	-62*!	-9%	-21
Cc1ccc2c(c1)-c1cc(C)nn1C(c1cc(Br)ccc1O)N2 (stereo not given)	/	-3%	-114*	/	/
Cc1cc(C)cc(NS(=O)(=O)c2ccc3c(c2)c(=O)n(C)c(=O)n3C)c1	25µM*	26%	7	1%	-6
Cc1cc(C)c(S(=O)(=O)N2CCOC2CNC(=O)C(=O)NCc2ccccn2)c(C)c1 (stereo not given)	-29%	-1%	0	7%	20
COc1ccc(CSc2nc(O)cc(=O)n2CC(C)C)cc1F	-2%[15.4 µM]	0%	-15	/	12
COc1cc(C(=O)Nc2sc3c(c2C#N)CCN(C(C)=O)C3)cc(OC)c1OC	10µM*	17%	/	0%	0
COc1ccc(C(C)=O)cc1CSc1nnc(Nc2ccc(C)cc2C)s1	-14%[15.4 µM]	2%	5	-29%	-6
O=C(CN1CCN(c2cccc(C(F)(F)F)c2)CC1)Nc1cccc(C(F)(F)F)c1	-2%	0%	-7	-1%	-13
COc1ccc(-c2nc3sc(CCNC(=O)Cc4ccc(F)cc4)c(C)n3n2)cc1	/	2%	2	/	/
CCN(Cc1ccc(OC)cc1)c1ccc(-c2nc(-c3ccncc3)no2)cc1[N+](=O)[O-]	/	5%	/	/	/
O=C(CCCN1C(=O)/C(=C\c2cccs2)SC1=S)Nc1ccccc1O	-66%	/	-5	/	/
COC(=O)CN1C(=O)COc2ccc(S(=O)(=O)N3CCCC3)cc21	-11%	-1%	15	0%	-135*
COc1cccc(CC2(CO)CCCN(Cc3ccc(C)s3)C2)c1 (stereo not given)	13%[15.4 µM]	-1%	-78*	5%	-1
Cc1cc(-c2ccccc2)nc(SCc2ccc(C(=O)O)cc2)n1	-33%	0%	-3	35µM*	-25
CCOc1ccc(S(=O)(=O)NCc2ccc(Cl)cc2)c2cccnc12	-27%	2%	20	-10%	2
CCCCNc1c(-c2cccc(-c3cc(C(C)=O)cs3)c2)nc2ccc(C)cn12	/	0%	/	35µM*	-28
O=c1c2ccccc2n(Cc2cccc(F)c2)c(=O)n1Cc1ccccc1Cl	/	-4%	-13	/	/
